Test results from PubChem BioAssay AID1022 (Emory University Molecular Libraries Screening Center, 2008).
Among all 220,000 compounds or so, about 3,300 (1.5%) were called active. For the sample, actives were picked, then their nearest neighbours and some compounds at random. Values without a mark were called inactive.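 The calls were made as follows: active = compounds that cut the protein-peptide binding signal by more than 50% relative to plate controls in a single-dose test; inactive = the rest.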

These compounds were tested against Induced myeloid leukemia cell differentiation protein Mcl-1 (Homo sapiens) (UniProt Q07820) (assay: Mcl-1/Noxa binding inhibitors, primary screen, biochemical, TR-FRET, 1536-well (AID 1022;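 also: His-tagged Mcl-1 with rhodamine Noxa BH3 peptide and terbium anti-His antibody; 0% = Mcl-1 plus Noxa peptide wells and 100% = peptide-only wells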)). Details: TR-FRET Mcl-1/Noxa peptide binding, 2 h; at 21.7 µM; stronger effect = higher value.
Chain of Induced myeloid leukemia cell differentiation protein Mcl-1 (Homo sapiens) (Q07820 whole entry, looked up): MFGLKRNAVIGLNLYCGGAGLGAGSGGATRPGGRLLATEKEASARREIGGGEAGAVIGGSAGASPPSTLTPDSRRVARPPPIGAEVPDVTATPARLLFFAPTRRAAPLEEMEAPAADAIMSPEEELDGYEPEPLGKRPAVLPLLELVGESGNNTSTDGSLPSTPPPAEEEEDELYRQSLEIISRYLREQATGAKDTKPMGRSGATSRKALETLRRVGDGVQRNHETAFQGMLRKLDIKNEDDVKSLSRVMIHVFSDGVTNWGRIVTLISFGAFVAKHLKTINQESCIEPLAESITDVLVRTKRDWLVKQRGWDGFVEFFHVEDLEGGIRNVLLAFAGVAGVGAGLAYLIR
`COC(C[C@H](O)CC(=O)COCc1ccccc1)OC` showed an inhibition of 3.71%.
`CCN(CC)CCN(C(=O)c1ccc(N2C(=O)CCC2=O)cc1)c1nc2cc3c(cc2s1)OCO3` was tested, and the inhibition was 59.3% (active).
Compound `C=CCSC(CC)(CC)C(N)=O` has an inhibition of -9.07%.
`NCC(=O)c1cccc2ccc[n+]([O-])c12` showed an inhibition of 17.5%.
In the case of `O=C(NCC1CCCO1)/C(=C\c1ccco1)NC(=O)c1ccccc1` (stereo not drawn), the inhibition was 4.51%.
`CCCCSc1nc2ccccc2[nH]1` showed an inhibition of 12.9%.
For `CCN(CC)C(=O)c1ccc(O)c(OC)c1`, the inhibition was 4.61%.
In the case of `O=C1Oc2ccccc2C(=O)/C1=C/c1ccccc1O`, the inhibition was 81.4% (active).
With `COc1cc(C=O)ccc1Oc1nnnn1-c1ccccc1` the inhibition was -17.8%.
Compound `Cc1nc2ccccc2nc1N/N=C/c1ccc(O)cc1O` has an inhibition of -26.1%.
`C/C(=N\NC(=O)c1cccnc1)c1ccc(-c2ccccc2)cc1` gave an inhibition of 2.98%.
Compound `COc1ccc(CC(=O)Nc2ccccc2NC(=O)c2ccco2)cc1OC` has an inhibition of 36.8%.
`Fc1ccccc1N=C1Nc2cccc3cccc1c23` gave an inhibition of 16.1%.
For `C/C(=N/NC(=O)c1ccn(C)n1)c1ccncc1`, the inhibition was -1.7%.
`N#CC1=C(N)Oc2c(ccc3cccnc23)C1c1ccncc1` (stereo not drawn) was tested, and the inhibition was -11.2%.
In the case of `COc1ccccc1C1=Nc2cccc3cccc(c23)N1`, the inhibition was 75.8% (active).
`O=C(COC(=O)C12CC3CC(CC(C3)C1)C2)NCc1ccco1` was tested, and the inhibition was 54.8% (active).
Compound `O=C(CC12CC3CC(CC(C3)C1)C2)NCc1ccco1` has an inhibition of 2.69%.
`O=C(COC(=O)CCC(=O)c1cccs1)NCc1ccco1` was tested, and the inhibition was 41%.
In the case of `COc1ccc(NC(=S)N2CCc3cc(OC)c(OC)cc3C2)cc1`, the inhibition was 11.1%.
`CC(/C=N/NC(=O)c1cc(-c2ccc3ccccc3c2)n[nH]1)=C\c1ccco1` was tested, and the inhibition was 78.8% (active).
`Cc1ccc(-c2cc(C(=O)N/N=C/C=C/c3ccco3)c3ccccc3n2)cc1C` showed an inhibition of 19.7%.
`CC(/C=N/NC(=O)c1ccncc1)=C\c1ccco1` was tested, and the inhibition was 16.1%.
`COc1ccc(NC(=O)CSc2ncnc3[nH]ncc23)cc1` was tested, and the inhibition was 16.1%.
`CCN(CC)c1ccc(NC(=O)C2CCC(CNc3c(N4CCCC4)c(=O)c3=O)CC2)c(C)c1` (stereo not drawn) gave an inhibition of 19.7%.
Work on `COc1ccc(N2CCN(c3ccc([N+](=O)[O-])cc3Cl)CC2)cc1` yielded an inhibition of 11.9%.
`O=C(O)C1CCN(c2ccc([N+](=O)[O-])cc2[N+](=O)[O-])CC1` showed an inhibition of 23.9%.
In the case of `O=[N+]([O-])c1ccc(N2CCN(c3ccc(O)cc3)CC2)c(Cl)c1`, the inhibition was 65.2% (active).
For `Cc1nc2ccccc2cc1C(=O)N/N=C/c1ccc([N+](=O)[O-])cc1`, the inhibition was 9.39%.
In the case of `O=C(N/N=C/c1ccc([N+](=O)[O-])cc1)c1c[nH]c2ccccc12`, the inhibition was 14.4%.
For `O=C(N/N=C/c1ccc(Cl)cc1)c1nc2ccc([N+](=O)[O-])cc2c(=O)[nH]1`, the inhibition was 71.4% (active).
Work on `CN1CCc2ccccc2C1Cc1ccccc1NC(=O)c1sc2ccccc2c1Cl` (stereo not drawn) yielded an inhibition of -2.87%.
In the case of `FC(F)(F)c1nc(-c2ccccc2)ncc1-c1nnnn1-c1ccccc1`, the inhibition was 35.2%.
`C=CCNC(=S)N/N=C/c1ccc(C)s1` was tested, and the inhibition was 7.32%.
`FC(F)(F)c1nnc2sc(-c3ccco3)nn12` was tested, and the inhibition was 2.95%.
For `Fc1ccc(-c2ccc(-c3nn4c(-c5ccco5)nnc4s3)o2)cc1`, the inhibition was 71% (active).
Compound `Cc1nnc2sc(-c3ccco3)nn12` has an inhibition of 3.91%.
For `COc1ccc(OCC(=O)Nc2nnc(-c3ccco3)s2)cc1`, the inhibition was 87.4% (active).
For `CNc1nnc(-c2ccco2)s1`, the inhibition was 6.49%.
Work on `Cc1ccc(OCC(=O)Nc2nnc(-c3ccco3)s2)cc1` yielded an inhibition of 17.5%.
In the case of `Cc1c([N+](=O)[O-])c(N)nn1C`, the inhibition was 12.1%.
For `Cc1ccc(-c2nc(CS(=O)CC(=O)N3CCN(c4ncccn4)CC3)c(C)o2)cc1` (stereo not drawn), the inhibition was 54.7% (active).
For `Cc1ccc(-c2nc(CS(=O)CC(=O)NC3CCCC3)c(C)o2)cc1` (stereo not drawn), the inhibition was 10%.
`COc1ccc(-c2nc(CS(=O)CC(=O)N3CCc4ccccc4C3)c(C)o2)cc1` (stereo not drawn) gave an inhibition of 18.7%.
With `CNC1(c2nnnn2-c2c(C)cccc2C)CCOC(C)(C)C1` (stereo not drawn) the inhibition was -14.2%.
Work on `Cc1ccc(S(=O)(=O)NNC(=S)NC(C)(C)C)cc1` yielded an inhibition of -14.3%.
`COc1ccc(-c2csc(Nc3ccccn3)n2)cc1` showed an inhibition of 19.1%.
With `CCn1cc(C(=O)NCC2COc3ccccc3O2)c2cc(OC)c(OC)cc2c1=O` (stereo not drawn) the inhibition was -0.39%.
Work on `O=C(COC(=O)/C=C/c1ccc2c(c1)OCO2)NC1CCS(=O)(=O)C1` (stereo not drawn) yielded an inhibition of 16%.
With `O=C1/C(=C/c2coc3ccc(O)cc3c2=O)SC(=S)N1c1ccccc1` the inhibition was 56.9% (active).
`COc1cc(OC)c(C(=O)Nc2ccc(N(C)C)cc2)cc1OC` was tested, and the inhibition was 51.8% (active).
`Cc1ccc(C(=O)Cn2cc([N+](=O)[O-])nc2C)cc1` was tested, and the inhibition was -26.9%.
`CCc1nnc(NC(=O)/C=C/c2ccc(C)o2)s1` was tested, and the inhibition was 19.4%.
With `CC(C)Cc1nnc(NC(=O)CCC(=O)Nc2ccc3cn[nH]c3c2)s1` the inhibition was 32.1%.
`O=[N+]([O-])c1cc(S(=O)(=O)Nc2cccc(Cl)c2)ccc1N=Nc1c(O)[nH]c2ccccc12` was tested, and the inhibition was 71.3% (active).
With `N=C1/C(=C/c2cccn2-c2cccc([N+](=O)[O-])c2)C(=O)N=C2SC=CN12` the inhibition was 64.6% (active).
`CCn1c(=O)c2cc(C(=O)Nc3cccc(C(C)=O)c3)sc2c2ccccc21` showed an inhibition of -88.5%.
For `COc1ccc2nc(Nc3nc4ccc(NC(C)=O)cc4s3)sc2c1`, the inhibition was 70.9% (active).
`COC(=O)N(NC(=O)C(O)(C(C)C)C(C)C)c1ccccc1` was tested, and the inhibition was -6.13%.
For `CCC(=O)N1CCCc2ccccc21`, the inhibition was -6.7%.
`O=C(Cn1nnc(-c2ccccc2)n1)NCc1ccccc1` gave an inhibition of -34.6%.
With `O=C(Nc1cccc2c1N(C(=O)c1ccco1)CCC2)c1ccco1` the inhibition was 18.1%.
`O=C(Nc1cccc2ncccc12)C(Cl)(Cl)Cl` was tested, and the inhibition was 11.1%.
`COc1cccc(N2C(=O)CC(N3CCc4ccccc4C3)C2=O)c1` (stereo not drawn) showed an inhibition of -10.9%.
In the case of `Cn1cnc(S(=O)(=O)Nc2ccc3c(c2)OCCO3)c1`, the inhibition was -2.52%.
With `Cc1ccc(-c2cc(C(=O)NN)n[nH]2)o1` the inhibition was 11.3%.
For `Cc1ccc(Cn2c(C)nc3c(c2=O)c2nc4ccccc4nc2n3Cc2ccco2)cc1`, the inhibition was 63.1% (active).
`Cn1nc(C(F)(F)F)cc1-c1ccc(/C=C(\C#N)C(=O)c2cccc(C(F)(F)F)c2)s1` was tested, and the inhibition was 8.47%.
`O=C(COc1ccc([N+](=O)[O-])cc1)Nc1ccc(N2CCCC2)cc1` was tested, and the inhibition was 52.2% (active).
Work on `O=C(NCc1ccc(F)cc1)C1CCC(CNc2c(N3CCOCC3)c(=O)c2=O)CC1` (stereo not drawn) yielded an inhibition of -8.83%.
For `COc1ccc(NC2=CC(=S)NC(C)(C)C2)cc1`, the inhibition was 19.2%.
`CCn1cc(C(=O)NCc2ccc3c(c2)OCO3)c2cc(OC)c(OC)cc2c1=O` was tested, and the inhibition was 74.5% (active).
With `COC(=O)c1sc(=S)n(-c2ccccc2)c1N` the inhibition was 16.2%.
`CCC(CC)C(=O)Nc1ccc(S(=O)(=O)Nc2nccs2)cc1` showed an inhibition of -30.3%.
In the case of `Cc1ccc(C)c2c1cc(C)c1nnc(SCC(=O)Nc3cccc(C(=O)O)c3)n12`, the inhibition was 4.65%.
For `COc1ccccc1OCC(=O)O/N=C(\N)c1ccccn1`, the inhibition was 17.8%.
`COC(=O)c1cc(N2CCNCC2)nc2ccccc12` was tested, and the inhibition was -2.31%.
With `CN1CCN(c2ncc3c(n2)CC(c2ccccc2F)CC3=O)CC1` (stereo not drawn) the inhibition was -10.3%.
`COC(=O)c1scc(C)c1NC(=O)CSc1ccc(Cl)cc1` showed an inhibition of 2.67%.
`CSc1sc(C(=O)NC(=O)NCc2cccnc2)c(C)c1-c1ccon1` was tested, and the inhibition was -5.48%.
`C/C=C(/C)C(=O)Nc1cccc(C2=NOC3(C2)C[C@@H](C(N)=O)N(C(=O)C2(C)CC2)C3)c1` (stereo partly drawn) showed an inhibition of 10.3%.
For `CC(C)c1ccc(Nc2nnc(SCC(=O)c3nnc(-c4ccccc4)o3)s2)cc1`, the inhibition was 104% (active).
In the case of `CCn1c(CN2C(=O)CSc3ccccc32)n[nH]c1=S`, the inhibition was -15.7%.
With `COc1ccc(Cc2nnc(NC(=O)Cc3cccs3)s2)cc1` the inhibition was 101% (active).
Work on `COc1ccc(C(=O)O/N=C(\N)Cc2ccc(Cl)cc2Cl)cc1OC` yielded an inhibition of 6.09%.
`O=C(Nc1ccc(S(=O)(=O)Nc2nccs2)cc1)c1cc(=O)[nH]c2ccccc12` gave an inhibition of 38.3%.
For `COc1ccc(C/C(N)=N/OC(=O)c2ccco2)cc1OC`, the inhibition was 64.8% (active).
For `O=C(O)CC12CC3CC(C1)CC(n1ncc(NCc4ccc(F)cc4)c(Cl)c1=O)(C3)C2`, the inhibition was 16.2%.
In the case of `CCOC(=O)/C=C/CN(C(=O)OC(C)(C)C)S(=O)(=O)N1CC=CC1`, the inhibition was -18%.
With `COC(=O)CC1=NN(c2ccccc2)C(=O)C1` the inhibition was 19.1%.
`O=C(NCC(c1cccs1)N1CCOCC1)c1cc(-c2ccccn2)nc2ccccc12` (stereo not drawn) was tested, and the inhibition was -1.37%.
Compound `Cc1ccc(N2C(=O)CC(Nc3cccc4ccccc34)C2=O)cc1` (stereo not drawn) has an inhibition of -23%.
With `Cc1nc2c(ncn2-c2ccccc2)c(=O)n1NC(=O)CN1CCCC1` the inhibition was 1.52%.
In the case of `CCn1c(SCC(=O)Nc2sc(C)c(C)c2C#N)nnc1C1CC1`, the inhibition was 29.1%.
`NC1=NC(=O)S/C1=C\c1ccc(O)cc1` was tested, and the inhibition was 12.7%.
With `c1ccc(C2=Nc3cccc4cccc(c34)N2)cc1` the inhibition was 37%.
Compound `COc1ccc(N2C(=O)c3ccccc3NC2c2ccc(OC)c(CN3CCOCC3)c2)cc1` (stereo not drawn) has an inhibition of 7.79%.
For `Cc1cc(C(=O)NNC(=O)c2cccc(S(=O)(=O)N3CCOCC3)c2)c2ccccc2n1`, the inhibition was 63.2% (active).
